TRPML1 ag – activates the human TRPML1 channel. 0.12% of 410,000 active. TRPML1-expressing cells, Ca2+ dye fluorescence, FDSS. Q9GZU1. activation, % (no concentration beside the values); in the data active means activation above about 50%; inconclusive means mostly about 30% to 49%; further: 0% is about no effect
Target sequence (Q9GZU1 whole entry, looked up): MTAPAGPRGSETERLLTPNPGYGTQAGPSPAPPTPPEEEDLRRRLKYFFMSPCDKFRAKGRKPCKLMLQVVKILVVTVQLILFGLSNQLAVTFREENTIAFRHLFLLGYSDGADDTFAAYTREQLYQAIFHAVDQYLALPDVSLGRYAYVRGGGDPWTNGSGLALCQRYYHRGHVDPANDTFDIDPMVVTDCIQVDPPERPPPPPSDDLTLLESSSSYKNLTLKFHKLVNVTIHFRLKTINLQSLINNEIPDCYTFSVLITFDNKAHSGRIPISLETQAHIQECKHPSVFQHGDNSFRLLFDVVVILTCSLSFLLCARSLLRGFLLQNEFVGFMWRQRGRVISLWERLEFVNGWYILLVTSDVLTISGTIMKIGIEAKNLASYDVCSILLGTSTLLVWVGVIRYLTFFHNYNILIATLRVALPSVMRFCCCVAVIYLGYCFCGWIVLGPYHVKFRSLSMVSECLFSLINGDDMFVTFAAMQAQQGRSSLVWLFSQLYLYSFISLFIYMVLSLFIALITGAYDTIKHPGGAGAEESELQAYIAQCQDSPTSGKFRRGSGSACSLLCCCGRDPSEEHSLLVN
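Tet-induced TRPML1-DL cells, 1,500 per well, cultured overnight, were loaded with a no-wash Ca2+ dye for 45–90 min. Calcium fluorescence was recorded on the FDSS for 110 s after compound addition, before the EC80 agonist (4 uM 54-4) was added.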
TRPML1 inh – human mucolipin-1 channel inhibition. Q9GZU1. TRPML1-inducible cells, Ca2+ dye fluorescence, FDSS; active compounds read low; inhibition of EC80 agonist-evoked calcium signal. activity change, negative = inhibition, % (test concentration not listed). 0.02% of 390,000 active. AID 624415; in the data active means activity change below about -50%; inconclusive means between about -30% and that limit;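 further: stimulus is agonist 54-4 at its EC80 concentration; on the % scale 0 is the no-effect control and ±100 the full control effect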
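Tet-induced TRPML1-DL cells loaded with Ca8 no-wash calcium dye were read kinetically on FDSS. Compound addition was followed by EC80 agonist 54-4 (4 uM final); inhibition was read over 110 s.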
Vif-APOBEC3G blk – Vif-A3G binding inhibition; Q9HC16; HeLa A3G-eYFP + Vif (tagged APOBEC3G with the HIV-1 protein that degrades it), YFP fluorescence, overnight; Potency, µM (series often up to 46.1 µM), for inactives: at the top dose activity, negative = active, hits mostly inhibitors; 0.076% of 410,000 active; further: potency means the concentration at half of the fitted maximal effect; on the % scale 0 is the no-effect control and ±100 the full control effect; nearly all actives have a fitted effect of over 60% in size
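HeLa cells stably expressing Vif and C-terminally eYFP-tagged A3G, seeded overnight at 37 deg C, then exposed to compound by pintool overnight at 37 deg C. Rise in yellow fluorescence (Ex 488/Em 500-530, Acumen) marks blocked Vif-driven A3G degradation.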
GRP78 ERSR act – ER stress response induction in glioma. U87-MG GRP78 promoter luciferase reporter, 16 h. Potency, µM, for inactives: at the highest dose activation, actives largely listed as activators. 0.02% of 420,000 active; further: potency means the concentration at half of the fitted maximal effect; series mostly up to about 76 µM; % of control where 0% means no effect; nearly all actives have a fitted effect of over 35% in size
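ERSR induction read as luciferase luminescence (Bright-Glo, 10 min at room temperature) in stably transfected human U87-MG glioma cells exposed to compounds for 16 h, using GRP78 as sensor.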
12-LOX inh – inhibitors of human 12S-lipoxygenase ALOX12. purified 12hLO, xylenol orange hydroperoxide absorbance. Potency, µM (doses to about 108 µM), for inactives: at the top dose activity change, negative = inhibition, actives largely listed as inhibitors. 1.1% of 580,000 active; further: potency means the concentration at half of the fitted maximal effect; on the % scale 0 is the no-effect control and ±100 the full control effect
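Hydroperoxide product was detected by ferrous iron/xylenol orange as the 573 to 405 nm absorbance ratio. Arachidonic acid at 40 uM (final) was turned over for 30 min at room temperature by 150 nM human 12hLO, pH 7.0 Hepes buffer, after 15 min compound preincubation.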
Vif-APOBEC3F blk – Vif-A3F binding inhibition. HeLa A3F-eYFP + Vif (tagged APOBEC3F with the HIV-1 protein that degrades it), YFP fluorescence increase. Potency, µM (doses to about 46.1 µM), for the others: top-dose activity, negative = active. 0.2% of 390,000 active. AID 602313; further: potency means the concentration at half of the fitted maximal effect; % of control where 0% means no effect; nearly all actives have a fitted effect of over 65% in size
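HeLa cells stably expressing Vif plus C-terminally eYFP-tagged A3F were seeded, incubated overnight at 37 deg C, dosed with compound, incubated overnight again at 37 deg C. Yellow fluorescence (Ex 488/Em 500-530) reported blocked Vif-mediated A3F-eYFP degradation.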
An asterisk follows results filed as active; ? = inconclusive; . = not tested or not shown; ! = not confirmed by another sample. Only some compounds are listed: those with a hit (about 1.3% of all), similar ones and a draw of the others. Unless noted, the call rests on the fitted dose curve; in most records, active means well fitted curve in the direction sought with a large enough effect; inconclusive means small, poorly fitted or top-dose-only effect, or another doubt; inactive means no such curve, though single readings can be large; an effect the other way counts as inactive or inconclusive.

SMILES	TRPML1 ag	TRPML1 inh	Vif-APOBEC3G blk	GRP78 ERSR act	12-LOX inh	Vif-APOBEC3F blk
CCCCn1nnnc1C(c1ccccc1)N1CCN(c2ncc(C(F)(F)F)cc2Cl)CC1 (stereo not drawn)	68*	.	.	.	0%	.
CCCN(CC(=O)Nc1ccccc1OC)C(=O)c1cc(=O)c2ccccc2o1	.	.	.	.	63%	.
S=c1[nH]nc(COc2ccccc2)n1/N=C/c1ccncc1	-1	9	3%	-4%	-8%	0%
C[S+](=O)([O-])N1CC2(CCN(Cc3ccc(Cl)cc3)C2)Cc2ccccc21 (stereo not drawn)	.	.	.	.	45µM*	.
Oc1ccc(/C=N/N2CCN(C3c4ccccc4-c4ccccc43)CC2)cc1	1	-6	1%	1%	-8%	-3%
CS(=O)(=O)N(CC(=O)N1CCN(c2ccccc2)CC1)c1cccc(Br)c1	0	-10	-1%	-3%	28µM*	-1%
Cc1ccc(-n2c(O)c(C=Nc3ccccc3-c3n[nH]c(=S)[nH]c3=O)c3ccccc3c2=O)c(C)c1	1	9	0%	0%	16µM*	-9%
Cc1cc(/C=C2\SC(=S)NC2=O)c(C)n1-c1cccc(O)c1	.	.	?	2%	40µM*	?
CC(C#N)(NC(=O)CSc1ccc(F)cc1)C1CC1 (stereo not drawn)	.	.	.	.	15%	.
CC1=C(C(=O)OCc2ccccc2)C(c2ccccc2)NC(=O)N1CCCCCC(=O)O (stereo not drawn)	0	-2	2%	-2%	0%	6%
COc1ccc2nc(SCC(C)=O)c(C#N)cc2c1	0	-6	?	1%	?	3.5µM*
CSCCC(=O)Nc1nc(-c2ccccn2)cs1	0	-1	2%	0%	-15%	-31%
O=C(NC(=S)Nc1ccccc1N1CCOCC1)c1ccc(-c2ccccc2F)o1	0	-4	-2%	3%	25µM*	-1%
O=C1c2ccccc2C(=O)c2c(O)c(O)cc(O)c21	0	5	0%	-4%	32µM*!	-5%
Cc1ccc(NC(=S)/N=C(\N)Nc2nc(C)c3cc(C)c(C)cc3n2)cc1C	-1	1	5%	-3%	35µM*	-42%
CN(Cc1ccccc1)C(=O)C[C@@H]1O[C@H](CNC(=O)c2ccno2)[C@@H](O)[C@H]1O	.	.	.	.	28µM*	.
CC(=O)N(C1=C(C#N)C(=O)CC(C)(C)C1)c1ccccc1	.	.	.	.	-7%	.
COc1ccc([C@@H]2C[C@H](c3ccccc3)Oc3cc(C)cc(C)c32)cc1	1	-3	-18%	1%	1.1µM*	3%
COc1ccc(Nc2nc3ccccc3nc2NS(=O)(=O)c2cccs2)cc1	-1	3	-1%	-1%	-51%	5%
O=C(Nc1ccccc1C(=O)N1CCN(C(c2ccccc2)c2ccccc2)CC1)C1CC1	.	.	.	.	-4%	.
O=C1c2ccccc2NC(c2cccc(Cl)c2)N1c1ccc(N2CCOCC2)cc1 (stereo not drawn)	.	.	.	.	25%	.
COc1cc(-c2nc3ccc(Cl)cn3c2Nc2ccc3c(c2)OCCO3)ccc1O	5	-1	-11%	-5%	7.9µM*	1%
COC(=O)c1cccc(-n2sc3ccccc3c2=O)c1	1	5	-4%	-9%	1.3µM*	-8%
CCOc1ccc(Nc2c(S(=O)(=O)c3ccc(C)cc3)cnc3ccc(F)cc23)cc1	63*	-13	-1%	-4%	4%	-2%
O=S(=O)(NCc1nnnn1-c1ccccc1)c1ccc(Cl)cc1	.	.	.	.	-22%	.
SMILES	TRPML1 ag	TRPML1 inh	Vif-APOBEC3G blk	GRP78 ERSR act	12-LOX inh	Vif-APOBEC3F blk
C/C(=N\NC(=S)NCCc1ccccc1)c1ccc(C#N)cc1	1	-3	2%	-2%	0%	2%
COc1ccnc(N2CCN(CC3(O)CNCCOC3)CC2)n1 (stereo not drawn)	.	.	.	.	-20%	.
Cc1ccc(SC2=C(Sc3ccc(C)cc3)C(=O)c3ccccc3C2=O)cc1	0	2	-10%	5%	?	8.9µM*
COc1ccc(-n2c(-c3ccc(Br)cc3)n[nH]c2=S)cc1	1	-19	2%	-1%	?	3%
Cc1noc(C)c1COC(=O)c1ccc(Cl)c(S(=O)(=O)N2CCCCCC2)c1	.	.	.	.	-9%	.
Cc1nn(C)cc1S(=O)(=O)Nc1ccn(Cc2c(Cl)cccc2Cl)n1	.	.	.	.	9%	.
Cc1ccc(C(=O)c2sc(Nc3cc(C)cc(C)c3)nc2N)cc1	.	.	.	.	-15%	.
NC(=O)NC(CC(=O)NC(Cc1ccccc1)c1ccccc1)c1ccccc1 (stereo not drawn)	.	.	.	.	2%	.
Cc1ccc(-n2c(O)c(C=Nc3ccccc3-c3n[nH]c(=S)[nH]c3=O)c3ccccc3c2=O)cc1C	3	10	0%	-2%	?	14%
CN(C)c1ccc(/C=C/C(=O)c2ccc(O)cc2)cc1	87*	-20	?	6%	-29%	7.9µM*
Cn1nc(C(=O)N2CCCC2c2ccc3c(c2)OCCCO3)c2ccccc2c1=O (stereo not drawn)	.	.	.	.	15%	.
N#Cc1c(-c2ccccc2)cc(C2CC2)nc1N	0	4	0%	6%	7%	-5%
COc1ccc(NS(=O)(=O)c2ccc(NC(=S)NC(=O)c3ccc(Br)cc3)cc2)nn1	0	-20	0%	-2%	25µM*	3%
COc1ccc2cc(CNC(=O)CNC(=O)c3ccc(C)c(C)c3)ccc2c1	.	.	.	.	-29%	.
Cc1ccc(C2C(C(=O)c3cccs3)=C(O)C(=O)N2c2nncs2)cc1 (stereo not drawn)	.	.	.	.	2.2µM*	.
O=S1(=O)CC(N2CCN(CCO)CC2)CN1Cc1cn(Cc2cccc(C(F)(F)F)c2)nn1 (stereo not drawn)	0	.	.	.	25µM*	.
Nc1nc(SCc2ccc(Cl)cc2Cl)nc2nc3c(cc12)CCCC3	1	19	?	-3%	?	22µM*
CC1=CC(C)(C)N(C(=O)CN2C(=O)c3ccccc3C2=O)c2ccccc21	96*	-4	-7%	-5%	7%	1%
N#Cc1c(O)c2c(-c3ccc(-c4ccccc4O)cc3)csc2[nH]c1=O	.	.	.	.	24µM*	.
COc1cc(NS(=O)(=O)c2ccc(NC(=S)NC(=O)c3ccc(F)cc3)cc2)nc(OC)n1	0	11	-7%	3%	18µM*	-9%
COc1c(-c2ccc(O)c(O)c2)oc2cc(O)cc(O)c2c1=O	.	.	?	?	7.1µM*	-1%
Cc1ccc(C)n1C1C(=O)N(Cc2ccc(C(C)C)cc2)c2ccc(F)cc21 (stereo not drawn)	.	.	.	.	35µM*	.
Cc1cccc(C)c1NC(=S)NC(=O)c1cccc(Cl)c1	0	.	-1%	-1%	32µM*	.
COc1ccc(-n2c(O)c(/C=N/NS(=O)(=O)c3ccc(C)cc3)c3ccccc3c2=O)cc1OC	24	-13	?	-4%	?	5µM*
CN(C)C(=O)c1ccc(NC(=O)CSc2ccc(F)cc2)cc1	.	.	.	.	6%	.
O=c1[nH]c(/C=C/c2ccccc2F)nc2ccccc12	0	20	?	-1%	0%	-8%
Cc1ccccc1CC(=O)N1CCC2(CC1)NC(=O)N(c1ccccc1)N2	.	.	.	.	1.3µM*	.
Oc1ccc(Cl)cc1-c1cc(-c2ccco2)[nH]n1	0	1	?	-3%	?	6%
COc1cccc(NCCC#N)c1	.	.	.	.	66%	.
